Compounds with a hit are over-represented: about 3.1% of the library has one in this group of screens.
D3 antag: blocks the human D3 dopamine receptor; P35462; D3R cells, DiscoveRx beta-arrestin luminescence, antagonist mode; stronger effect = lower value; max response, negative = inhibition, %; hit rate 2.5% among 360,000; AID 652054; in the data active = max response below about -50%; inconclusive = no clear call, values can overlap the other calls; also: % is scaled to controls: 0 for no effect and ±100 for the full control effect
Target sequence (P35462 whole entry, looked up): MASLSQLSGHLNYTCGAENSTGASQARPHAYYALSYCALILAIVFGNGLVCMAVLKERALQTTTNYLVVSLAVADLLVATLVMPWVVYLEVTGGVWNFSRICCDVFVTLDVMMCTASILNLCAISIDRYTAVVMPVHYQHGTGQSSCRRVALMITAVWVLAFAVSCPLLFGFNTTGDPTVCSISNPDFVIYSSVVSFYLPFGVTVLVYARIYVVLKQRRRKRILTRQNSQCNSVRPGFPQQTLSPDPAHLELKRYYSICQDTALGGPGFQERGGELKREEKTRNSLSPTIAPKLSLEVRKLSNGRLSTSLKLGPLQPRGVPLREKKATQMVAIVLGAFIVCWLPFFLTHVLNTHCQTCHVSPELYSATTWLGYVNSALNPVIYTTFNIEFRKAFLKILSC
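Cells expressing the human receptor were seeded at 1500 cells/well, incubated overnight at 37 degrees C in 5% CO2, then exposed to library compounds with dopamine controls for 90 minutes at 37 degrees C before luminescent detection.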
DRD3 agonist: D3 dopamine receptor (human) agonism. hit rate 0.58% among 410,000. max activation, %. P35462. D3R DiscoveRx beta-arrestin cells, luminescence, 90 min; in the data active = max activation above about 30%; also: 0% is about no effect
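Agonist-mode cell screen: cells plated at 1500/well and incubated overnight at 37 °C, then exposed to library compounds for 90 min at 37 °C. Detection reagent was added for 30–60 min at room temperature, and luminescence was read.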
uPA surface inh: inhibitors of cell surface uPA generation; cell surface uPA generation assay, qHTS; hit rate 0.31% among 330,000; Potency, µM (top dose mostly 38.3 µM), without a hit: at the highest dose activity change, negative = inhibition, usual class: inhibitors; active = well fitted inhibition curve with a large enough effect; inconclusive = small, poorly fitted or top-dose-only effect; inactive = no such curve, though single readings can be large or run the other way; tested in mouse RAW 264.7 cells; also: potency is read from the fitted curve at half-maximal effect; % is scaled to controls: 0 for no effect and ±100 for the full control effect; nearly all actives have a fitted effect of over 55% in size
RGS4 inhibitor: inhibitors of human regulator of G protein signaling 4 | Transcreener GDP fluorescence polarization, RGS4-accelerated GTP hydrolysis | Potency, µM (highest dose often 114 µM), without a hit: top-dose activity change, negative = inhibition, hits mostly inhibitors | hit rate 0.039% among 390,000; active = well fitted inhibition curve with a large enough effect; inconclusive = small, poorly fitted or top-dose-only effect; inactive = no such curve, though single readings can be large or run the other way; also: potency is read from the fitted curve at half-maximal effect; % is scaled to controls: 0 for no effect and ±100 for the full control effect; nearly all actives have a fitted effect of over 75% in size
Target sequence (P49798 whole entry, looked up): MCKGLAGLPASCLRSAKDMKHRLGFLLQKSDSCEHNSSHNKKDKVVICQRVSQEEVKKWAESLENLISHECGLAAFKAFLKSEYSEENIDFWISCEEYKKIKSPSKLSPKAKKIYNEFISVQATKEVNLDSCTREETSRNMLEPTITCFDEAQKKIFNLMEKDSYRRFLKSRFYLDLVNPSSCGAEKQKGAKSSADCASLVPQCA
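MLSMR compounds (23 nl, pin-transferred) preincubated 10 min at room temperature with a 500nM (2x) first reagent, then RGS4 at 900nM (2x) plus Transcreener GDP mix added; fluorescence polarization (620/688 nm) read before and after 90 min at 30 °C.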
An asterisk follows results filed as active; ? = inconclusive; / = no result given; ! = not active in a repeat; [ ] = another dose, or the depositor's remark.

SMILES | D3 antag | DRD3 agonist | uPA surface inh | RGS4 inhibitor
Cc1ccc(CN(C)C(=O)c2cccc(S(=O)(=O)N3CCCC3)c2)cc1 | -9 | -2 | -5% | -25%
CCOc1ccc(CCN2C(=S)N([C@@H](Cc3ccccc3)CN3CCC[C@@H]3CN3C(=S)NC[C@@H]3Cc3ccc(O)cc3)C[C@@H]2CC(C)C)cc1 | 0 | -2 | / | /
CCN(CC)C(=O)[C@H]1C[C@H](CC(=O)NCc2cccc(C(F)(F)F)c2)C(=O)N2CCc3c([nH]c4cc(-c5ccco5)ccc34)[C@]12C | 8 | -6 | ? | -19%
O=C(NCC1COc2ccccc2O1)c1ccccc1 (configuration not stated) | 12 | 1 | / | 4%
CCOc1ccccc1C(=O)Oc1c(S(=O)(=O)c2ccc(C)cc2)c(C)nn1-c1ccccc1 | / | 14 | / | -5%
Cc1ccsc1/C=N/n1c(-c2ccco2)n[nH]c1=S | -59* | -4 | 0% | -47%
COc1ccccc1N1CCN(Cc2cc3c(cc2O)OCO3)CC1 | -81* | -26 | -2% | 5%
COc1cc2[nH]c(=S)n(NC(=O)c3ccccc3)c(=O)c2cc1OC | -61* | -29 | / | -10%
CCc1nnc(NS(=O)(=O)c2ccc(NC(=S)NC(=O)/C=C/c3ccc(C(C)C)cc3)cc2)s1 | -129* | -6 | -7% | ?
O=C(CC1Sc2ccccc2NC1=O)NNc1cc(Cl)ccc1Cl (configuration not stated) | 47 | 36* | -3% | -9%
CCCOc1ccc(C2C3=C(Nc4nc(N)[nH]c(=O)c42)c2ccccc2C3=O)cc1 (configuration not stated) | -55* | -9 | -1% | -26%
Cc1ccc2nc(CSc3nnc(NC(=O)CC(C)C)s3)cc(=O)n2c1 | / | 5 | / | -23%
CCOC(=O)c1cnc2ccc(OCC)cc2c1N(C)Cc1ccccc1 | 8 | 68* | -2% | 1%
O=C(Nc1cccc(N=Cc2cc(Br)cc(Br)c2O)c1)c1ccco1 | -61* | 11 | -1% | -25%
Nc1ccccc1SC(CC(=O)c1ccccc1)c1ccc([N+](=O)[O-])cc1 (configuration not stated) | -51* | -7 | / | /
COc1cccc(CNS(=O)(=O)c2cc3[nH]c(=O)c(=O)[nH]c3cc2C)c1 | / | 5 | / | -3%
CC(=O)N1CCN(Cc2cc(=O)oc3cc(C)c(C)cc23)CC1 | -80* | -4 | / | /
COc1ccccc1N1CCN(C2CCCN(S(=O)(=O)c3ccc(C)cc3)C2)CC1 (configuration not stated) | -80* | -25 | -6% | 31%
Cc1cc(Nc2ccccc2Cl)nc(-c2ccccc2O)n1 | -5 | 11 | -5% | -24%
CCOc1ccc(CNC(=O)c2cnc(SC)nc2CC)cc1 | / | 7 | / | -6%
CCOC(=O)N1CCC(=C2c3ccc(Cl)cc3CCc3cccnc32)CC1 | 126 | 52*! | -11% | -4%[56.9 µM]
Cc1ccc(NC(=O)Cn2ccn(Cc3ccc(Cl)cc3)c(=O)c2=O)cc1C | / | 3 | / | 7%
S=C1NCCc2ccccc2C1c1ccccc1Cl (configuration not stated) | -64* | -3 | 4% | 15%
COc1cccc(/C(O)=C2\C(=O)C(=O)N(c3ccccn3)C2c2ccccc2OC)c1 (configuration not stated) | -51* | -1 | -1% | 34%
CCCCC/C=C\C/C=C\CCCCCCCC(=O)NC(C)c1ccccc1 (configuration not stated) | / | 0 | / | /
SMILES | D3 antag | DRD3 agonist | uPA surface inh | RGS4 inhibitor
O=C1CCCN1C(=O)COc1ccccc1[N+](=O)[O-] | -3 | 38* | 2% | 16%
COc1ccc(C(=O)N2CCC(N3CCN(c4ccccc4)CC3)CC2)cc1 | -19 | 1 | 6% | -6%
COC(=O)c1c(-c2ccc(OC)cc2)sc2ccc(OC)cc12 | 78 | 58* | -2% | 17%
CC(C)OC(=O)c1cc(NC(=S)Nc2ccc([N+](=O)[O-])cc2)cc(C(=O)OC(C)C)c1 | -63* | 3 | 1% | -18%
Clc1ccc(Nc2nnc(Cc3ccncc3)c3ccccc23)cc1 | / | 3 | / | /
Cc1cc(N2CCCC2)nc2ccccc12 | -5 | 0 | ? | 24%[56.9 µM]
Cc1ccc(C)c(NS(=O)(=O)c2cc(C(=O)Nc3cccc(N(C)S(C)(=O)=O)c3)ccc2C)c1 | 24 | 7 | / | 23%
Nc1nc(NCc2ccco2)nc(N2CCN(Cc3ccccc3)CC2)c1[N+](=O)[O-] | -79* | -14 | -2% | -26%
O=C(NCc1ccccc1)c1[nH]c(C(F)(F)F)nc1-c1ccccc1 | -24 | 65* | / | /
CCN(CC)C(=O)C1CCCN(c2ncnc3c2c(-c2ccccc2)cn3-c2cccc(C)c2)C1 (configuration not stated) | / | -6 | / | -40%
CCC(C)Nc1nc(Cl)nc(N(C#N)CN2C(=O)c3ccccc3S2(=O)=O)n1 (configuration not stated) | -71* | -3 | -2% | -43%
CC(C)(C)OC(=O)NCc1ccc(CNC(=O)c2nc[nH]c2C(=O)N2CCN(C(=O)OC(C)(C)C)CC2)cc1 | 46 | 43* | 15% | 3%
Cc1cc(-n2cccn2)ccc1CN1CCN(CC(C)C)C(CCO)C1 (configuration not stated) | -24 | -16 | -6% | -9%
O=C(/C=C/c1ccncc1)c1ccc2c(c1)OCCO2 | -54* | 2 | -9% | ?
Cc1ccc2occ(CC(=O)Nc3ccc(Cl)c(C(F)(F)F)c3)c2c1 | / | 2 | / | -20%
C1=CC2CC1CC2CN1CCN(c2ccccc2)CC1 (configuration not stated) | -54* | -9 | / | 4%
S=C(NCc1ccco1)NCC(c1ccco1)N1CCCCC1 (configuration not stated) | -66* | 0 | -6% | 9%
O=c1cc(CO)oc(CN2CCN(c3ccccc3)CC2)c1O | 72 | -1 | 1% | -30%
O=C(NC1CCCC1)c1ccc2c(=O)n(Cc3ccccc3)c(SCc3ccc([N+](=O)[O-])cc3)nc2c1 | / | -13 | / | -6%
CSc1ccc(S(=O)(=O)Nc2ccc(F)cc2)cc1 | -27 | -6 | -2% | -4%
COc1cccc(NC(=O)C(=O)N/N=C/c2cc(C)n(-c3ccc(Cl)c(Cl)c3)c2C)c1 | -94* | -9 | 3% | -5%
COc1ccc(Cc2nc3ccc(C(=O)NCc4cc(Br)ccc4OC)cc3o2)cc1 | / | -20 | / | -26%
O=C(c1cccc(S(=O)(=O)N2CCOCC2)c1)N1CCN(C/C=C/c2ccccc2)CC1 | 0 | 31* | -6% | -23%
COc1cc(Br)c(C(C)NC(=O)c2ccccc2)cc1OC (configuration not stated) | -17 | 40* | / | -20%
Cc1cc(C)c2nc(NCCCNC(=S)NCCCN(C)C)c(C#N)cc2c1 | ? | -15 | ? | 11%
COc1ccc(/C=N/NC(=O)CCSc2nc3ccccc3s2)cc1 | -10 | -3 | 4µM* | 6%[11.4 µM]

Assay outcomes as filed in PubChem.
